From PubChem BioAssay
The full list was thinned out, with hits kept by preference.
Giardia FBPA inh = qHTS Assay for Inhibitors of Fructose-1,6-bisphosphate Aldolase from Giardia Lamblia | A8B2U2 | purified Giardia FBPA | Potency, µM (titrated, usually from 59.6 µM), for inactives: at the highest dose activity, negative = inhibition, actives largely listed as inhibitors | 290,000 compounds, 0.71% hits | AID 2451, 2010; note: potency is the fitted concentration of half-maximal effect; % is set by controls: 0 for no effect and ±100 for the full control effect; nearly all actives have a fitted effect of over 55% in size
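Giardia FBPA (40 nM reagent) was preincubated 10 min at RT with compound (up to 57.5 uM final), then substrate plus GAPDH/TPI/NAD/arsenate coupling system with diaphorase/resazurin was added; resorufin fluorescence (525/598 nm) was read after 20 min.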
RE007 growth inh = qHTS Assay for Inhibitors of the HIV-1 protein Vpr | 360,000 compounds, 0.21% hits | Potency, µM (doses to about 92.2 µM), for inactives: top-dose activity change, negative = less growth, hits mostly inhibitors | S. pombe RE007 Vpr strain, BacTiter-Glo ATP luminescence, 24 h | AID 651644, 2012; active = well fitted falling curve with a large enough effect; inconclusive = small, poorly fitted or top-dose-only effect; inactive = no such curve, though single readings can be large or run the other way; note: potency is the fitted concentration of half-maximal effect; % is set by controls: 0 for no effect and ±100 for the full control effect; nearly all actives have a fitted effect of over 50% in size
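Fission yeast RE007 carrying one integrated HIV-1 vpr copy, seeded at OD 0.01 in PMG+AL medium with 23 nL pinned compound. Grown 24 h at 30 degrees; viability read by BacTiter-Glo luminescence after 5 min.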
Cycloheximide cs = Cycloheximide Counterscreen for Small Molecule Inhibitors of Shiga Toxin; cell reporter, cycloheximide protein synthesis inhibition counterscreen; max response, %; 300,000 compounds, 12% hits; in the data active = max response mostly above about 13%, no sharp cut-off; inactive = mostly below about 14%; note: read at 38.3 µM for the half of the compounds with a filed dose; 0% is about no effect
TbPYK inhibitor = qHTS of Trypanosoma Brucei Inhibitors; pyruvate kinase (Trypanosoma brucei), Q57TT1; TbPYK enzyme, Kinase-Glo Plus ATP luminescence, 45 min; Potency, µM (highest dose often 76.8 µM), for inactives: top-dose activity, negative = inhibition, actives largely listed as inhibitors; 410,000 compounds, 0.12% hits; AID 624173, 2012; note: potency is the fitted concentration of half-maximal effect; % is set by controls: 0 for no effect and ±100 for the full control effect; nearly all actives have a fitted effect of over 50% in size
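Assay buffer: 50 mM TEA pH 7.2, 100 mM KCl, 10 mM MgCl2, 0.05% BSA, 0.01% Tween-20. Pyruvate kinase from T. brucei plus substrate met compound, then ADP (130 uM final). Luminescence was read post 45 min RT.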
LmPK inh = qHTS Assay for Inhibitors of Leishmania Mexicana Pyruvate Kinase (LmPK); 290,000 compounds, 0.37% hits; Potency, µM (top dose mostly 57.5 µM), inactives show at the top dose activity change, negative = inhibition, most hits filed as inhibitors; AID 1721, 2009; purified LmPK, Kinase-Glo ATP luminescence, 1 h; note: potency is the fitted concentration of half-maximal effect; % is set by controls: 0 for no effect and ±100 for the full control effect
Target sequence (Q27686 whole entry, looked up): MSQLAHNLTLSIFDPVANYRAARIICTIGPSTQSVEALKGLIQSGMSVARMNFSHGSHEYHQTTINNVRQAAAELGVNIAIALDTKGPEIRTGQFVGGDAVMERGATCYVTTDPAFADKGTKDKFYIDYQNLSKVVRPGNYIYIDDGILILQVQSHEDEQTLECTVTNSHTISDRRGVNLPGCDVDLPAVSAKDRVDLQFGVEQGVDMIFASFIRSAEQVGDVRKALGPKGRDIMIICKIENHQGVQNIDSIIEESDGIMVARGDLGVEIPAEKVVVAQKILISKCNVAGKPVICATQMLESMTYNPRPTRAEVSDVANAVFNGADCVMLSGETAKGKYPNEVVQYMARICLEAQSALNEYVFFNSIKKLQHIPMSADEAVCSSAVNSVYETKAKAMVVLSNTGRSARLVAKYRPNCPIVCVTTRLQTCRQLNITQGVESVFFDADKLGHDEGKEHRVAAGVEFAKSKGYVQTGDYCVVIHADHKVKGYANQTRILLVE
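qHTS format; LmPK 0.1 nM; substrates PEP 0.5 mM and ADP 0.1 mM. One-hour room-temperature incubation, then coupled luciferase luminescence; 0.5 nM enzyme wells mark activation.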
Shiga toxin inh = A qHTS for Small Molecule Inhibitors of Shiga Toxin. AID 2315, 2010. inhibition, % at 38.7 µM. 290,000 compounds, 9.2% hits. Vero cells, Shiga toxin protein synthesis inhibition reporter; in the data active = inhibition mostly above about 28%, no sharp cut-off; inactive = mostly below about 43%; note: 0% is about no effect
Numbers without * were called inactive; i = inactive; ? = inconclusive; . = no result given; + = active, no number; [ ] = remark or other dose. Unless noted, calls come from the whole dose curve; as a rule, active = well fitted curve in the direction sought with a large enough effect; inconclusive = small, poorly fitted or top-dose-only effect, or another doubt; inactive = no such curve, though single readings can be large; an effect the other way counts as inactive or inconclusive.

SMILES	Giardia FBPA inh	RE007 growth inh	Cycloheximide cs	TbPYK inhibitor	LmPK inh	Shiga toxin inh
O=C1c2ccccc2C(=O)c2c(/C=C/N3CCCCC3)ccnc21	.	?	.	3.9%	.	.
CC(=O)N/N=C(\C)CCc1ccccc1	0.2%	2.8%	-1.2	-0.1%	-1.7%	10.0
COc1cccc(NC(=O)c2ccc(NS(=O)(=O)c3cccs3)cc2)c1	.	-12.3%	.	-1.7%	.	.
CC(C)C(=O)NC(c1ccco1)c1ccc2cccnc2c1O (stereo unspecified)	?	-25.2%	1.1	-10.5%	1.0%	36.2
Cc1nc(-n2nnc3ccccc32)c2c3c(sc2n1)CCCC3	17.4%	6.3%	0.8	-2.7%	1.1%	28.5
CCOC(=O)c1sc(NC(=O)CC2OC(=O)c3ccccc32)nc1C (stereo unspecified)	.	8.8%	.	-4.5%	.	.
COc1ccccc1C(=O)NNC(=O)c1ccncc1	-2.9%	0.4%	2.5	-5.2%	-0.2%	33.0
Cc1[nH]n(-c2ccccc2)c(=O)c1C=NCCc1ccccc1	-0.4%	7.3%	20.9*	5.4%	-1.4%	65.8*
COc1cccc(/C(O)=C2/C(=O)C(=O)N(CCN(C)C)C2c2ccccn2)c1 (stereo unspecified)	-25.5%	-11.9%	10.7	0.7%	-3.7%	41.0
COc1ccc(-c2ccc(SCC(=O)Nc3cccc(C(C)=O)c3)nn2)cc1OC	-0.3%	0.1%	40.3*	0.0%	1.4%[11.5 µM]	96.5*
O=C(O)c1cccc(Cn2c(Cl)c(/C=N/NC(=O)c3ccccc3O)sc2=O)c1	13.2%	2.6%	17.2*	-2.9%	-1.0%	30.5
CC1CCCCC1NC(=O)CCCc1nc2ccccc2c(=O)[nH]1 (stereo unspecified)	2.9%	2.0%	7.8*	4.6%	0.6%	23.4
Cc1ccc(C(=O)c2oc3ccccc3c2NC(=O)c2cc(-c3cc(C)ccc3O)n[nH]2)cc1	2.5%	-17.4%	-5.1	-0.4%	7.1%	2.9
C=CCSC(=C(C#N)C#N)c1cc2c([nH]1)CCCC2	-13.1%	-19.1%	24.9*	3.1%	3.8%	3.0
Cc1ccc(O)c(NC(=O)c2ccc3c(c2)C(=O)N(CC(C)C)C3=O)c1	12.5%	2.6%	33.2*	3.8%	-2.3%	.
COC(=O)C1=C(C)N(Cc2ccccc2)C(=NCCCCO)N[C@H]1CCc1ccccc1	1.2%	-11.2%	-2.6	-8.7%	-6.6%	-2.6
CC(=O)Nc1ccc(S(=O)(=O)NCC(=O)Nc2ccc3c(c2)OCO3)cc1	.	-2.7%	.	-3.3%	.	.
COc1ccc(Cc2c(C3CCCCC3)nc3cc(C)c(Br)c(C)n23)c(C)c1	.	3.1%	.	5.7%	.	.
O=C1C(O)=CC(=C(c2ccccc2)c2ccccc2)c2ccccc21	.	-1.3%	.	4.4%	.	.
COc1cccc(/C=C/C(=O)Nc2ccc(N3CCOCC3)cc2)c1OC	-4.0%	6.3%	18.3*	-4.1%	-0.3%	51.2
Cn1c(SCc2nc3ccccc3[nH]2)nnc1-c1cnccn1	-15.2%	4.4%	26.8	-6.8%	-6.7%	43.3
CN(C)S(=O)(=O)c1ccc(C(=O)NCCOc2ccccc2)cc1	4.1%	-22.9%	40.1*	0.8%	0.1%	82.8*
Cc1occc1C(=O)N/N=C/c1ccccc1[N+](=O)[O-]	-12.9%	24.1%	61.8*	-11.1%	14.1µM*	64.5*
Cc1ccc(Cn2c(SCC(=O)NCc3ccco3)nc3ccsc3c2=O)cc1	2.2%	11.4%	26.9*	1.2%	5.6%	42.0
COC(=O)c1ccc(-n2c(CCC(=O)O)ccc2-c2ccccc2)cc1	6.5%	33.9%	10.7	-4.8%	-0.7%	28.3
SMILES	Giardia FBPA inh	RE007 growth inh	Cycloheximide cs	TbPYK inhibitor	LmPK inh	Shiga toxin inh
O=C1C=CC[C@@H]2[C@H]3CCCN4CCC[C@@H](CN12)[C@@H]34	-5.2%	.	.	.	.	.
c1ccc(CCCN2CCOCC2)cc1	?	-13.2%	-3.9	-1.1%	-9.2%	-8.5
COc1cccc(CC(=O)Nc2ccc3nc(C)sc3c2)c1	3.9%	-19.0%	29.9*	5.1%	-5.6%	11.3
Cc1cnc(NC(=O)c2sc3ccccc3c2Cl)s1	1.8%	-5.5%	57.2*	3.0%	-2.2%	63.5*
Cc1ccc2c(COC(=O)c3ccccc3OC(F)F)cc(=O)oc2c1	-16.6%	-20.0%	26.2*	4.9%	2.7%	47.4
N#Cc1ccc(-c2cccnc2)nc1SCC(=O)c1ccccc1	0.3%	12.7%	36.7*	3.8%	1.5%	82.2*
CC(=O)Nc1ccc(S(=O)(=O)NCC(=O)N2CCN(S(=O)(=O)c3cccs3)CC2)cc1	.	-13.8%	.	-2.5%	.	.
Clc1ccccc1Cn1nnc(-c2cccs2)n1	9.3%	4.2%	29.3*	-5.9%	6.4%	61.4*
O=C1CCCN1CCCNc1ncnc2c1[nH]c1ccc(Cl)cc12	-0.6%	8.9%	13.1*	-5.7%	-1.6%	57.4
CO[C@@H]1COC(=O)[C@H]2CCCN2C(=O)[C@@H](C)COC(=O)CCC[C@H]1C	5.5%[12.9 µM]	.	.	.	.	.
Cc1cccc(C)c1NC(=O)C(C1CC1)n1c(-c2ccc(C(F)(F)F)cc2)nc2ccccc21 (stereo unspecified)	.	0.5%	.	.	.	.
CCCOc1ccc(S(=O)(=O)Nc2ccccn2)c2ccccc12	-29.0%	2.2%	-1.9	0.5%	9.5%	.
CC(C)c1ccc(NC(=S)N2CCN(C)CC2)cc1	.	3.9%	36.9*	13.2%	-1.9%	37.1*
CCc1ccc(/C=C2/C(=O)NC(=O)N2C(C)=O)cc1	-3.7%	11.3%	37.5*	-2.8%	0.0%	24.4
Clc1ccc(OCc2noc(-c3ccsc3)n2)c(Cl)c1	-4.8%	12.3%	49.8*	-1.2%	-8.1%	130.2*
Cc1cc(C)nc(NC(=O)c2ccc3c(c2)OCO3)c1	-9.7%	.	46.3*	.	-18.2%	85.2*
Cc1cc(C=C2C(=O)c3ccccc3C2=O)c(C)n1-c1ccccc1	-25.9%	2.8%	51.5*	-3.8%	-25.0%	118.2*
Cc1ccccc1Cn1c2ccccc2c2cnn(CC(=O)NCC(C)c3ccccc3)c(=O)c21 (stereo unspecified)	.	.	.	0.0%	.	.
Cn1cc(Cl)c(C(=O)N/N=C/c2ccc3c4c(cccc24)CC3)n1	1.1%	-20.8%	29.1*	2.2%	-9.8%	60.7*
O=C(Nc1ccc([N+](=O)[O-])cc1)N1CCCCCC1	1.6%	-11.6%	40.8*	0.5%	-7.1%	50.5*
C/C(CC(=O)Nc1ccc(N(C)C)cc1)=N\NC(=O)c1ccc([N+](=O)[O-])cc1	-2.8%	1.2%	17.9*	-5.5%	-3.8%	33.1
